Assay outcomes (PubChem BioAssay)
In the library only some 3% were active in any assay of this set; here they are far more common.
PAFAH1B2 FP inh – PAFAH1B2 (human) inhibition; P68402; recombinant PAFAH1B2, FP-rhodamine activity probe, fluorescence polarization; inhibition, % at 3.39 µM; 340,000 tested, 1.2% active;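 active = inhibition above the mean of all tested compounds plus 3 SD, cut at about 24% in these data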
ATG4B inhibitor – ATG4B (human) cysteine protease inhibition | Q9Y4P1 | ATG4B cleavage of LC3-PLA2, NBD-HPC fluorescence, 1 h | inhibition, % at 8.33 µM | 340,000 tested, 0.51% active | AID 504462; in the data active = inhibition above about 40%
Target sequence (Q9Y4P1 whole entry, looked up): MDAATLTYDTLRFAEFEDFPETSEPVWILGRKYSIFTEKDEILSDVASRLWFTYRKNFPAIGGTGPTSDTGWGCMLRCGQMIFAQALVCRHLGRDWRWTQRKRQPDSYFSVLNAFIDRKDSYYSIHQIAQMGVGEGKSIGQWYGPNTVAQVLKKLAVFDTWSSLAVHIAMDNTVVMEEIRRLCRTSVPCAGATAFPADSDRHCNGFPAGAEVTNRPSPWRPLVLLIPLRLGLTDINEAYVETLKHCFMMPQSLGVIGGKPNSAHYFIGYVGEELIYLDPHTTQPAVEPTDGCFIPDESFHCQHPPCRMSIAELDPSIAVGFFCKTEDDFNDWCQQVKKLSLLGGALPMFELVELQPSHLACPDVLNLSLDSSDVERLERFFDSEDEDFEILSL
PAFAH1B3 inh – inhibitors of human PAFAH1B3. Q15102. recombinant PAFAH1B3, FP-rhodamine probe, fluorescence polarization. inhibition, % at 3.39 µM. 340,000 tested, 0.28% active. AID 492972;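 active = inhibition above the screen-wide average of all tested compounds plus 3 SD, cut at about 25% in these data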
Target sequence (Q15102 whole entry, looked up): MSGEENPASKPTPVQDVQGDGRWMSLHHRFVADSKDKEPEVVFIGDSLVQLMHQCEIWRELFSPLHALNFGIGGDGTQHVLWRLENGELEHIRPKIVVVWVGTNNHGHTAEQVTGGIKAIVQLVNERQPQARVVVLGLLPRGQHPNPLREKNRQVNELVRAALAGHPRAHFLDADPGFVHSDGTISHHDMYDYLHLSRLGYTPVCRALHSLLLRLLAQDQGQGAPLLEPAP
PAFAH2 inh – PAFAH2 (human) inhibition; recombinant PAFAH2, FP-rhodamine activity probe, fluorescence polarization; 340,000 tested, 0.99% active; inhibition, % at 3.39 µM; Q99487; AID 492956;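 active = inhibition above the mean over all tested compounds plus 3 SD, cut at about 30% in these data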;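 also: inhibitors block probe labeling of enzyme so polarization drops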
DAGLB inh – diacylglycerol lipase beta (human) inhibition; HEK293T DAGLB membrane lysate, EnzChek fluorogenic substrate; inhibition, % at 5.17 µM; 340,000 tested, 0.059% active; in the data active = inhibition above about 34%
pPAFAH FP inh – inhibitors of human plasma PAF acetylhydrolase (pPAFAH); Q13093; recombinant pPAFAH, FP-rhodamine probe fluorescence polarization; inhibition, % at 3.39 µM; 330,000 tested, 1.5% active;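 active = inhibition above the mean inhibition across the screen plus 3 SD, cut at about 25% in these data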;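 also: inhibitors block binding of the rhodamine activity-based probe so polarization drops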
pPAFAH FP conf – confirmation of human plasma PAF acetylhydrolase (pPAFAH) inhibitors. shares compounds with pPAFAH FP inh. recombinant pPAFAH, FP-Rh probe fluorescence polarization. inhibition, % at 3.39 µM. 2,300 tested, 72% active. AID 463230;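 active = mean inhibition of the triplicate above the hit cutoff set for the earlier primary screen, cut at about 25% in these data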
PAFAH2 FP conf – confirmation of human PAFAH2 inhibitors; recombinant PAFAH2, FP-rhodamine activity probe, fluorescence polarization; shares compounds with PAFAH2 inh; inhibition, % at 3.39 µM; 2,300 tested, 65% active; AID 493030;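 active = mean inhibition over three repeats above a set limit taken from the earlier primary screen, cut at about 30% in these data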;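 also: inhibitor blocks binding of rhodamine activity probe so polarization falls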
PAFAH1B3 confirm – confirmation of human PAFAH1B3 inhibitors. shares compounds with PAFAH1B3 inh. recombinant PAFAH1B3, FP-Rh activity-based probe, fluorescence polarization. inhibition, % at 3.39 µM. 390 tested, 30% active;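 active = average inhibition over triplicate runs above the hit cutoff set in the earlier primary screen, cut at about 25% in these data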
DAGLB inh conf – DAGLB (human) inhibition, confirmation screen. shares compounds with DAGLB inh. HEK293T DAGLB membrane lysate, EnzChek fluorogenic substrate. inhibition, % at 5.17 µM. 190 tested, 73% active;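 active = mean inhibition over triplicate wells above a set limit taken from the primary lipase screen, cut at about 34% in these data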
PLA2 ctr – PLA2 (human) inhibition in ATG4B counter-screen. shares compounds with ATG4B inhibitor. purified PLA2, NBD-C6-HPC fluorescence, 45 min. inhibition, % at 8.33 µM. 1,600 tested, 66% active. AID 588402; in the data active = inhibition above about 50%
Of the large screens only hits and unclear results are named; the others gave an inactive call (follow-up assays come after a bar, where shown).

Cc1ccc(C)c(S(=O)(=O)NCCC(=O)N2CCCC(C(N)=O)C2)c1 (stereo not drawn)	none
COc1ccc(CNC(=O)COC(=O)/C=C/c2ccco2)cc1	none
O=c1oc2ccccc2c(O)c1Cc1cc(Cl)c2cccnc2c1O	pPAFAH FP inh 50 | pPAFAH FP conf 66
O=C(CSc1nnc(-c2ccco2)c(-c2ccco2)n1)Nc1ccccc1	PAFAH2 inh 42, pPAFAH FP inh 59 | pPAFAH FP conf inactive | PAFAH2 FP conf inactive
O=C(N/N=C/c1ccc(O)c(O)c1O)/C(=C/c1ccc([N+](=O)[O-])cc1)NC(=O)c1ccccc1	DAGLB inh 35, pPAFAH FP inh 38 | pPAFAH FP conf 47 | DAGLB inh conf inactive
CCn1c(CSc2nc3ccccc3s2)nnc1SCC(=O)c1ccc(O)c(O)c1	PAFAH2 inh 50, pPAFAH FP inh 40 | pPAFAH FP conf 94 | PAFAH2 FP conf inactive
CC(=O)c1ccc(CCCCc2ccc(C(C)=O)cc2)cc1	none (no result: pPAFAH FP inh)
O=C(O)c1cc(N/N=C/c2ccc(N3CCOCC3)s2)ccc1Cl	pPAFAH FP inh 74 | pPAFAH FP conf inactive
COCCNC(=O)c1cn(C)c2ccccc2c1=O	none
CC1CCN(C(=O)COC(=O)c2ccc(Cl)nc2)CC1	none
O=C(COC(=O)Cc1c(Cl)cccc1Cl)Nc1ccccc1-c1ccccc1	none
O=C(Nc1ccc(N2CCOCC2)cc1)Nc1ccc2nc(-c3ccco3)c(-c3ccco3)nc2c1	PAFAH1B3 inh 28, pPAFAH FP inh 45 | pPAFAH FP conf inactive | PAFAH1B3 confirm inactive
O=C(c1cc2n(n1)C(C(F)(F)F)CC(c1ccco1)N2)N1CCN(c2ccccn2)CC1 (stereo not drawn)	none
C/C(=N\NC(=O)c1cccc(S(=O)(=O)Nc2ccc(C)cc2C)c1)c1ccncc1	none (no result: pPAFAH FP inh)
Cc1cc(C)c(S(=O)(=O)/N=C2\C=C(Nc3ccc(C(=O)O)cc3)C(=O)c3ccccc32)c(C)c1	PAFAH1B2 FP inh 26, PAFAH1B3 inh 60, PAFAH2 inh 36, DAGLB inh 36, pPAFAH FP inh 42 | pPAFAH FP conf 40 | DAGLB inh conf 39
COc1ncnc2c1ncn2CCCN(C)CCc1ccccn1	none (no result: PAFAH1B2 FP inh, ATG4B inhibitor, PAFAH1B3 inh, PAFAH2 inh, pPAFAH FP inh)
COc1ccccc1CNC(=O)COC(=O)c1cc(-c2ccco2)nc2ccccc12	PAFAH2 inh 33, pPAFAH FP inh 56 | pPAFAH FP conf inactive | PAFAH2 FP conf inactive
O=C(CS(=O)(=O)c1ccccc1)Nc1ccccn1	none
Cc1cccc(C)c1-n1cccc1/C=C1\SC(=S)N(c2cccc(C(=O)O)c2)C1=O	ATG4B inhibitor 91, pPAFAH FP inh 50 | pPAFAH FP conf 51 | PLA2 ctr 85
CC1(C)CC(=O)C2=C(C1)c1c(ccc3ccccc13)NC2c1cc([N+](=O)[O-])cc([N+](=O)[O-])c1O (stereo not drawn)	PAFAH1B2 FP inh 29, PAFAH2 inh 35, DAGLB inh 42, pPAFAH FP inh 41 | pPAFAH FP conf 79 | DAGLB inh conf 39
CCOc1ccc(C(=O)Nc2ccccc2N2CCOCC2)cc1	none
Cc1ccc(C)n1/N=C1/NC(=O)CS1	ATG4B inhibitor 41, PAFAH2 inh 39, pPAFAH FP inh 39 | pPAFAH FP conf inactive
O=C(COC(=O)/C=C/c1ccccc1)NCCNC(=O)COC(=O)/C=C/c1ccccc1	none
Nc1ncnc2c1ncn2[C@@H]1O[C@H](CNCc2cccc(C#Cc3ccccc3)c2)[C@@H](O)[C@H]1O	none
CCc1ccc(S(=O)(=O)/N=C2\C=C(Nc3cccc(C(=O)O)c3)C(=O)c3ccccc32)cc1	PAFAH1B2 FP inh 39, PAFAH1B3 inh 63, PAFAH2 inh 62, DAGLB inh 47, pPAFAH FP inh 37 | pPAFAH FP conf 40 | DAGLB inh conf inactive
Oc1nc(Nc2cccc(Cl)c2)sc1/C=C1\C=Nc2ccccc21	ATG4B inhibitor 73, pPAFAH FP inh 37 | pPAFAH FP conf 29 | PLA2 ctr 83
Cc1cccc2nnc(-c3ccccc3)n12	none (no result: pPAFAH FP inh)
COc1ccc(NC(=S)NNc2ccc(S(=O)(=O)Nc3ccccc3C(=O)O)cc2[N+](=O)[O-])cc1	PAFAH1B3 inh 27, PAFAH2 inh 64, DAGLB inh 43, pPAFAH FP inh 58 | pPAFAH FP conf 82 | DAGLB inh conf 48
CCOc1cc(C(=O)Nc2cc3c(cc2N2CCOCC2)n(C)c(=O)n3C)cc(OCC)c1OCC	none
Cc1cc(C)c(S(=O)(=O)/N=C2\C=C(NS(=O)(=O)c3ccccc3)C(=O)c3ccccc32)c(C)c1	none
CCc1ccc(S(=O)(=O)/N=C2\C=C(Nc3ccc(O)cc3)C(=O)c3ccccc32)cc1	PAFAH1B2 FP inh 31, PAFAH1B3 inh 66, PAFAH2 inh 37, DAGLB inh 40, pPAFAH FP inh 35 | pPAFAH FP conf 33 | DAGLB inh conf 51
O=C(Cc1ccc(NC2=NC3CS(=O)(=O)CC3S2)cc1)NCCc1ccccc1 (stereo not drawn)	none
O=Cc1ccccc1Oc1ccccc1	none
COc1cc(/C=C2\CC/C(=C\c3cc(OC)c(O)c(OC)c3)C2=O)cc(OC)c1O	pPAFAH FP inh 42 | pPAFAH FP conf 39
CSc1nc(N(C)CCO)c2sc3nc(-c4ccco4)c4c(c3c2n1)CCC4	pPAFAH FP inh 40 | pPAFAH FP conf inactive
O=C(O)CSc1cc(C(=O)c2ccccc2O)cn2c(=O)c3c(-c4ccccc4)csc3nc12	pPAFAH FP inh 65 | pPAFAH FP conf 72
CCc1ccc(C2NC(=O)c3ccccc3O2)cc1 (stereo not drawn)	none
COc1cccc(CN2CCNC(=O)C2CC(=O)NCCn2ccc3ccccc32)c1OC (stereo not drawn)	none
